For 15 molecules, Potency and viability results are on record in PubChem BioAssay (NCATS).

The structures appear in SMILES notation. Records with an inconclusive call do not appear. Unmarked numbers belong to inactive results. Activity calls are given as the source filed them. Calls come from the whole dose curve; as a rule, active = well fitted cell-killing curve with a large enough effect; inconclusive = small, poorly fitted or top-dose-only effect, or effect the other way; inactive = no such curve, though single readings can be large or run the other way.

Experiment [1] can be described thus: Quantitative High-Throughput drug screen in 47 multiple myeloma cell lines against the NCATS MIPE library collection: OCIMY7_PLB cell viability assay (AID 1918987). Note: nearly all actives have a fitted effect of over 65% in size. In outline:
(§1)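 Viability after 48 h drug exposure was measured as ATP-dependent luminescence. Cells, 500 per well, sat at 37 °C under 5% CO2; DMSO wells set 100%, media-only wells 0%.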

A short description of experiment [2]: Quantitative High-Throughput drug screen in 47 multiple myeloma cell lines against the NCATS MIPE library collection: OCIMY5_PLB cell viability assay (AID 1918988). Note: nearly all actives have a fitted effect of over 65% in size. In outline: as §1
Experiment [3] in a line: Quantitative High-Throughput drug screen in 47 multiple myeloma cell lines against the NCATS MIPE library collection: SKMM1_PLB cell viability assay (AID 1919863). For viability: series mostly up to about 46 µM. Note: nearly all actives have a fitted effect of over 35% in size. As to conditions: SKMM1 myeloma viability, CellTiter-Glo ATP, 48 h; viability: stronger effect = lower value. In outline:
as §1
(In general: ATP-based viability assays read luminescence as a measure of living cells.)

Experiment [4] in a line: Quantitative High-Throughput drug screen in 47 multiple myeloma cell lines against the NCATS MIPE library collection: U266_ATCC cell viability assay (AID 1919864). Note: nearly all actives have a fitted effect of over 35% in size. The method, boiled down:
as §1

Experiment [5] is described as follows: Quantitative High-Throughput drug screen in 47 multiple myeloma cell lines against the NCATS MIPE library collection: XG6_PLB cell viability assay (AID 1919865). Note: nearly all actives have a fitted effect of over 40% in size. In outline:
as §1

The nature of experiment [6]: Quantitative High-Throughput drug screen in 47 multiple myeloma cell lines against the NCATS MIPE library collection: XG1_PLB cell viability assay (AID 1919866). Note: nearly all actives have a fitted effect of over 35% in size. In outline:
as §1

A short description of experiment [7]: Quantitative High-Throughput drug screen in 47 multiple myeloma cell lines against the NCATS MIPE library collection: VP6_DJ cell viability assay (AID 1919867). Note: nearly all actives have a fitted effect of over 40% in size. The method, boiled down:
as §1

Experiment [8] in a line: Quantitative High-Throughput drug screen in 47 multiple myeloma cell lines against the NCATS MIPE library collection: PE2_PLB cell viability assay (AID 1919869). Note: nearly all actives have a fitted effect of over 35% in size. The method, boiled down: as §1
Experiment [9] in a line: Quantitative High-Throughput drug screen in 47 multiple myeloma cell lines against the NCATS MIPE library collection: PCM6_Riken cell viability assay (AID 1919870). Note: nearly all actives have a fitted effect of over 30% in size. In outline:
as §1

Experiment [10] in a line: Quantitative High-Throughput drug screen in 47 multiple myeloma cell lines against the NCATS MIPE library collection: RPMI8226_ATCC cell viability assay (AID 1919871). Note: nearly all actives have a fitted effect of over 30% in size. The method, boiled down: as §1
A short description of experiment [11]: Quantitative High-Throughput drug screen in 47 multiple myeloma cell lines against the NCATS MIPE library collection: OPM2_DSMZ cell viability assay (AID 1919872). Note: nearly all actives have a fitted effect of over 30% in size. In outline: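 We plated 500 myeloma cells per well, pinned in MIPE 4.0 compounds, and incubated for 48 hours at 37C. ATP was then quantified with CellTiter-Glo, with DMSO and media-only wells defining 100% and 0%.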

Experiment [12] in a line: Quantitative High-Throughput drug screen in 47 multiple myeloma cell lines against the NCATS MIPE library collection: KMS28BM_JCRB cell viability assay (AID 1919874). Note: nearly all actives have a fitted effect of over 35% in size. The method, boiled down:
as §1

Experiment [13] is described as follows: Quantitative High-Throughput drug screen in 47 multiple myeloma cell lines against the NCATS MIPE library collection: OPM1_PLB cell viability assay (AID 1918989). Note: nearly all actives have a fitted effect of over 40% in size. The method, boiled down:
as §1

A short description of experiment [14]: Quantitative High-Throughput drug screen in 47 multiple myeloma cell lines against the NCATS MIPE library collection: KMS11_JCRBsus cell viability assay (AID 1919873). Note: nearly all actives have a fitted effect of over 50% in size. The method, boiled down: as §1
Potency is the fitted concentration of half-maximal effect.

`Cc1cc2cc3c(C)cc(=O)oc3c(C)c2o1`: the Potency in [1] is 26.4 µM (active); in [2], 8.33 µM (active); in [3], 26.4 µM (active); in experiment [4], 11.8 µM (active); in experiment [5], 6.62 µM (active); in [6], 18.7 µM (active). In addition, the Potency was 23.5 µM (active) in experiment [7], 20.9 µM (active) in experiment [8], 20.9 µM (active) in experiment [9] and 20.9 µM (active) in experiment [10]. Besides, the Potency result in [11] and in experiment [12] was “inactive” each time.

As for `Oc1ccc2ccccc2c1SSc1c(O)ccc2ccccc12`, the Potency in [1] was 4.69 µM (active); in [2], 14.8 µM (active); in experiment [13], 8.33 µM (active); in [3], 18.7 µM (active); in [4], 20.9 µM (active); in experiment [5], 10.5 µM (active). For the same molecule, the Potency in experiment [6] was 11.8 µM (active); in experiment [7] it was 16.6 µM (active); in experiment [8], 7.43 µM (active); in experiment [9] it was 13.2 µM (active); in experiment [10] it was 26.4 µM (active); in experiment [11], 20.9 µM (active). Also, the Potency in experiment [14] was 13.2 µM (active); in experiment [12] it was 23.5 µM (active).

`COC(=O)C1=C(C)NC(C)=C(C(=O)OC(C)C)C1c1cccc2nonc12` (stereo not drawn): the Potency in experiment [1] was 6.62 µM (active); in [13], 26.4 µM (active); in experiment [4], 3.72 µM (active); in [5], 5.9 µM (active); in experiment [6] it was 11.8 µM (active); in experiment [7] it was 26.4 µM (active). The Potency in experiment [8] is 20.9 µM (active); in experiment [9], 26.4 µM (active). Further, the Potency entry in [2] and in experiment [11] was “inactive” each time.

`CN(C)C(=O)[C@H](O)[C@H](Cc1ccccc1)NC(=O)c1cc2cc(Cl)ccc2[nH]1`: the Potency is 2.96 µM (active) in [1]; 13.2 µM (active) in [2]; 6.62 µM (active) in experiment [13]; 7.43 µM (active) in experiment [7]; 2.64 µM (active) in experiment [8]; 8.33 µM (active) in experiment [9]. The Potency is 14.8 µM (active) in [11] and 16.6 µM (active) in experiment [14].

Regarding `Cc1cc(C2CCCCC2)n(O)c(=O)c1`, the Potency was 7.43 µM (active) in experiment [1]; 2.09 µM (active) in experiment [2]; 9.35 µM (active) in experiment [13]; 9.35 µM (active) in experiment [3]; 8.33 µM (active) in experiment [5]; 8.33 µM (active) in experiment [6]. Also, the Potency was 8.33 µM (active) in experiment [7], 8.33 µM (active) in experiment [8], 8.33 µM (active) in experiment [9] and 5.26 µM (active) in [14].

For `O=C(CCc1ccc(O)cc1)c1c(O)cc(O)cc1O`, the Potency was 0.148 µM (active) in experiment [1]; 0.132 µM (active) in experiment [2]; 1.18 µM (active) in [13]; 1.05 µM (active) in [3]; 0.118 µM (active) in experiment [5]; 0.132 µM (active) in experiment [6]. Besides, the Potency was 0.418 µM (active) in experiment [7]; 5.26 µM (active) in [8]; 0.235 µM (active) in experiment [9]; 4.69 µM (active) in experiment [10]; 3.32 µM (active) in experiment [11]. The Potency result in [4] and in experiment [12] was “inactive” each time.

In the case of `Oc1ccc(-c2nc(-c3ccc(F)cc3)c(-c3ccncc3)[nH]2)cc1`, the Potency in experiment [1] was 9.35 µM (active); in experiment [2], 16.6 µM (active); in experiment [13], 20.9 µM (active); in experiment [7], 16.6 µM (active); in [8] it was 26.4 µM (active); in [9], 20.9 µM (active). In addition, in experiment [10], the Potency result is “inactive”.

Regarding `O=Nc1c(-c2c(O)[nH]c3cc(Br)ccc23)[nH]c2ccccc12`, the Potency in experiment [1] was 1.87 µM (active); in [2], 7.43 µM (active); in experiment [13], 5.26 µM (active); in experiment [3], 20.9 µM (active); in experiment [4], 16.6 µM (active); in [5], 3.32 µM (active). The Potency in [6] was 5.9 µM (active); in experiment [7] it was 5.26 µM (active); in experiment [8] it was 5.26 µM (active); in experiment [9] it was 3.32 µM (active); in experiment [10], 18.7 µM (active); in experiment [11], 20.9 µM (active). In experiment [14], the Potency is 3.72 µM (active).

In the case of `NCCCCNCCCN`, the Potency is 10.5 µM (active) in experiment [1]; 14.8 µM (active) in experiment [2]; 23.5 µM (active) in [13]; 20.9 µM (active) in experiment [3]; 7.43 µM (active) in experiment [4]; 20.9 µM (active) in experiment [6]. Further, the Potency is 26.4 µM (active) in [7]; 16.6 µM (active) in experiment [8]; 16.6 µM (active) in experiment [9]; 23.5 µM (active) in [10]; 20.9 µM (active) in experiment [11]. Moreover, the Potency result in experiment [12] is “inactive”.

Usually viability stands for a read-out of living cells in per cent, often relative to untreated cells. For `c1ccc2[nH]c(-c3cscn3)nc2c1`, the Potency result in experiment [1], in experiment [2], in experiment [13], in [5], in experiment [6] and in [7] was “inactive” in each case. The Potency result in experiment [8], in [9], in [10], in experiment [11], in experiment [14] and in [12] was “inactive” in each case. In addition, the viability in experiment [3] is 120%.

As for `Nc1cccc2c1CN(C1CCC(=O)NC1=O)C2=O` (stereo not drawn), the Potency in experiment [1] was 0.0382 µM (active); in [6], 3.03 µM (active); in experiment [7], 4.81 µM (active). Moreover, the Potency entry in [2], in experiment [13], in experiment [4], in experiment [5], in experiment [9] and in [11] was “inactive” each time. For the same molecule, in [12], the Potency entry is “inactive”. Besides, the viability in experiment [3] was 122%.

Take `N[C@@H](Cc1cc(I)c(Oc2cc(I)c(O)c(I)c2)c(I)c1)C(=O)O`: the Potency result in [1], in experiment [13], in [4], in experiment [5], in experiment [6] and in [7] was “inactive” in each case. The Potency result in experiment [8], in experiment [9], in [10], in experiment [11], in [14] and in experiment [12] was “inactive” in each case. The viability in experiment [3] is 121%.

In the case of `CN(C)c1ccc(O)c2c1C[C@H]1C[C@H]3[C@H](N(C)C)C(=O)C(C(N)=O)=C(O)[C@@]3(O)C(=O)C1=C2O`, the Potency is 10.5 µM (active) in experiment [1]; 9.35 µM (active) in experiment [2]; 5.9 µM (active) in experiment [4]; 20.9 µM (active) in experiment [8]; 18.7 µM (active) in [9]; 20.9 µM (active) in [11].

Consider `CCN(CC)CCOc1ccc(Nc2ncc3cc(-c4c(Cl)cccc4Cl)c(=O)n(C)c3n2)cc1`, for which the Potency was 1.48 µM (active) in experiment [1]; 0.105 µM (active) in experiment [2]; 0.0187 µM (active) in [13]; 5.26 µM (active) in [3]; 10.5 µM (active) in experiment [4]; 0.0296 µM (active) in experiment [5]. Also, the Potency in experiment [6] is 0.59 µM (active); in experiment [7], 0.0083 µM (active); in experiment [8] it was 0.0418 µM (active); in experiment [9], 0.935 µM (active); in [10] it was 2.35 µM (active); in [11], 1.18 µM (active). In addition, the Potency was 0.0418 µM (active) in experiment [14] and 0.526 µM (active) in experiment [12].

In the case of `COc1cc(Nc2c(C#N)cnc3cc(OCCCN4CCN(C)CC4)c(OC)cc23)c(Cl)cc1Cl`, the Potency is 0.743 µM (active) in [1]; 18.7 µM (active) in experiment [2]; 2.64 µM (active) in [13]; 23.5 µM (active) in [3]; 23.5 µM (active) in experiment [4]; 1.32 µM (active) in experiment [5]. For the same molecule, the Potency in experiment [6] was 2.96 µM (active); in experiment [7], 1.05 µM (active); in experiment [8], 3.72 µM (active); in experiment [9], 1.87 µM (active); in experiment [14] it was 18.7 µM (active); in [12] it was 18.7 µM (active).
